# Laboratory results published in the OligoGym collection.
# Molecular target: FBXW9
# Assay: pooled miR-30 sensor sort-seq; sequence = guide strand
# Details: shRNA
# Also: reference of the scale not given here.
row,Sequence,sensor-assay potency score (higher = more potent)
1,TTCACTGTGCTGTCCCAGGAGC,-1.05
2,TAAGGTCTTGATCAGAACCTGG,-0.161
3,TTGACGTTGCGATCTCGGGAGC,-1.12
4,TTCGCTCTCAACTGAGAGCGGG,-0.823
5,TACTATTTCGCTTAGTGCCTAA,-0.65
6,TCGTAGATGGTCACCTTCTTGT,-0.618
7,TTCTTCTCTTCCACCACTGGGT,-0.376
8,TTCTCTTCCACCACTGGGTAGG,-0.729
9,TAGATGGTCACCTTCTTGTCAT,-0.453
10,TATCTCGCCGAACTGCTGCCCA,-0.658
11,TCGCTCTCAACTGAGAGCGGGG,-1.29
12,TCGCTTAGTGCCTAAGGTCTTG,-0.92

# Molecular target: FCF1
# Assay: as above
# Details: shRNA
row,Sequence,sensor-assay potency score (higher = more potent)
1,TTATGCTGAGTTACTCTCTGTA,0.221
2,TTATATTGGAAAAATAAGCAGG,-0.37
3,TTTAGGTTTTAATCTATCCTTT,-0.181
4,TTCCTTTGTGTGTACATGGTAA,-0.531
5,TTCATGGTCGCATACTTCCTTG,-1.25
6,TTAGGTTTTAATCTATCCTTTT,-0.692
7,TTCAGCCATTACACAATCGGTT,-0.926
8,TTGGGGAACTTCTCTTTCCTTT,-0.569
9,TTTTAGGTTTTAATCTATCCTT,-0.595
10,TCTGAGACTAAGCATTCGCTTC,-1.06
11,TTTTAATCTATCCTTTTCTTTA,-1.02
